# Laboratory results from article PMC11062922 (Nature Chemical Biology, 2023).
# Where two headings read alike, the source gives them in different places.
# What was measured:
# Set-up in all cases: species or system human, MV4-11 + K-562 + COLO205 + SK-N-BE2 + OVCAR-8
# ERN1 = conditions: read-out: apparent Kd, compound concentrations: 100 nM and 1000 nM (sheet 'Samples'), n = 1
# ERN2 = conditions: read-out: apparent Kd, n = 1
# MAP4K1 = conditions: read-out: apparent Kd, n = 1
# CDC42 = conditions: read-out: apparent Kd, n = 1
# ATM = conditions: read-out: apparent Kd; compound concentrations:100 nM and 1000 nM (sheet 'Samples'); n = 1
# FER = conditions: read-out: apparent Kd; compound concentrations:100 nM and 1000 nM (sheet 'Samples'); n = 1
# PAK4 = conditions: read-out: apparent Kd; compound concentrations:100 nM and 1000 nM (sheet 'Samples'); n = 1
# RPS6KA6 = conditions: read-out: apparent Kd; compound concentrations:100 nM and 1000 nM (sheet 'Samples'); n = 1
# MAP3K1 = conditions: read-out: apparent Kd; compound concentrations:100 nM and 1000 nM (sheet 'Samples'); n = 1
# CSNK1G1 = conditions: read-out: apparent Kd; compound concentrations:100 nM and 1000 nM (sheet 'Samples'); n = 1
# ULK3 = conditions: read-out: apparent Kd, n = 1
# CDK6 = conditions: read-out: apparent Kd, n = 1
# ICK = conditions: read-out: apparent Kd, n = 1
# MELK = conditions: read-out: apparent Kd, n = 1
# MYLK3 = conditions: read-out: apparent Kd; compound concentrations:100 nM and 1000 nM (sheet 'Samples'); n = 1
# ILK = conditions: read-out: apparent Kd, n = 1
# VDAC3 = conditions: read-out: apparent Kd, n = 1
# GRK6 = conditions: read-out: apparent Kd; compound concentrations:100 nM and 1000 nM (sheet 'Samples'); n = 1
# STRADA = conditions: read-out: apparent Kd, n = 1
# PRKX;PRKY = conditions: read-out: apparent Kd; compound concentrations: 100 nM and 1000 nM (sheet 'Samples'), CATDS: 3.2948163641369002E-2; n = 1
# [1] = compound concentrations:100 nM and 1000 nM (sheet 'Samples')
smiles,measurement,setting,value
CC(C)c1nc(-c2cccc(NS(=O)(=O)c3c(F)cccc3F)c2F)c(-c2ccnc(Nc3ccc(N4CCOCC4)nc3)n2)s1 [GSK2008607A],potency estimated from few doses,ERN1; CATDS: 1.9066828422081999E-2,1.65 µM
same,potency estimated from few doses,"ERN2; compound concentrations: 100 nM and 1000 nM (sheet 'Samples'), CATDS: 2.27822446193667E-2",0.926 µM
Cn1cc(-c2cnc(N)c3c(-c4ccc5c(c4)CCN5C(=O)Cc4ccccc4)csc23)cn1 [GSK2593074A],potency estimated from few doses,MAP4K1; [1],1.63 µM
CN1CCN(Cc2ccc(-c3ccc4c(Nc5ccc(Oc6ccccn6)cc5)ccnc4c3)o2)CC1 [GW567140X],potency estimated from few doses,"CDC42; compound concentrations: 100 nM and 1000 nM (sheet 'Samples'), CATDS: 3.5970497134968603E-2",1.29 µM
CC(C)c1nc(-c2cccc(NS(=O)(=O)c3c(F)cccc3F)c2)c(-c2ccnc(Nc3ccc(N4CCOCC4)nc3)n2)s1.Cl [GSK1723980B],potency estimated from few doses,ERN1; CATDS: 1.53606700454439E-2,1.32 µM
Cl.Cn1c(=O)c(Cc2ccc(F)cc2F)cc2cnc(NC3CCOCC3)nc21 [RO3308757-001],potency estimated from few doses,ATM,0.247 µM
same,potency estimated from few doses,FER,0.302 µM
same,potency estimated from few doses,PAK4,1.65 µM
same,potency estimated from few doses,RPS6KA6,0.599 µM
CC(C)c1nc(-c2ccc(F)c(NS(=O)(=O)c3c(F)cccc3F)c2)c(-c2ccnc(Nc3ccc(N4CCOCC4)nc3)n2)s1 [GSK1804250A],potency estimated from few doses,ERN2; [1],1.12 µM
COc1cc2ncn(-c3cc(OCc4cccs4)c(C(N)=O)s3)c2cc1OC [GSK312948A],potency estimated from few doses,CDC42; [1],1.55 µM
same,potency estimated from few doses,MAP3K1,1.47 µM
Nc1nc(N)c2nc(-c3ccccc3)[nH]c2n1 [SKF-12778],potency estimated from few doses,CSNK1G1,0.924 µM
same,potency estimated from few doses,ULK3; [1],1.14 µM
N#Cc1cccc(Nc2nccc(-c3cnn4ncccc34)n2)c1 [GW778894X],potency estimated from few doses,CDK6; [1],1.97 µM
same,potency estimated from few doses,ICK; [1],0.00167 µM
CNc1nccc(-c2c(-c3ccc(F)cc3)ncn2C2CCN(C)CC2)n1 [SB-222903],potency estimated from few doses,ATM,0.0807 µM
CNC(=O)c1ccccc1Nc1nc(Nc2cccc(CS(C)(=O)=O)c2)ncc1C.O=CO [GSK1520489A],potency estimated from few doses,"MAP4K1; compound concentrations: 100 nM and 1000 nM (sheet 'Samples'), CATDS: 1.32778170160273E-2",0.423 µM
same,potency estimated from few doses,"MELK; compound concentrations: 100 nM and 1000 nM (sheet 'Samples'), CATDS: 9.6320632964756892E-3",1.61 µM
same,potency estimated from few doses,"ULK3; compound concentrations: 100 nM and 1000 nM (sheet 'Samples'), CATDS: 1.2201291111952599E-2",0.563 µM
COc1cc(/C=N/Nc2ncnc3[nH]ncc23)ccc1O [GW578748X],potency estimated from few doses,MELK; [1],2.39 µM
same,potency estimated from few doses,MYLK3,2.04 µM
CC(=O)c1c(-c2ccncc2)[nH]c(-c2ccncc2)c1C [GW493036X],potency estimated from few doses,CSNK1G1,0.717 µM
CN1CCN(Cc2ccc(NC(=O)Nc3ccc(N(C)c4ccnc(Nc5ccc(CS(C)(=O)=O)cc5)n4)cc3)cc2)CC1.Cl [GW827654A],potency estimated from few doses,"MAP4K1; compound concentrations: 100 nM and 1000 nM (sheet 'Samples'), CATDS: 4.9471634979456398E-2",0.557 µM
Clc1ccc(-c2nn3ncccc3c2-c2ccnc(Nc3ccccc3)n2)cc1 [GW829055X],potency estimated from few doses,"ILK; compound concentrations: 100 nM and 1000 nM (sheet 'Samples'), CATDS: 5.2015680047351402E-2",0.69 µM
same,potency estimated from few doses,"VDAC3; compound concentrations: 100 nM and 1000 nM (sheet 'Samples'), CATDS: 4.3121960870331599E-2",0.997 µM
COc1cc2ncn(-c3cc(OCc4sccc4Cl)c(C(N)=O)s3)c2cc1OC [GSK448459A],potency estimated from few doses,MAP3K1,0.511 µM
CCCN1CCC(Oc2cc(Nc3nc(Nc4cccc(F)c4C(N)=O)c4cc[nH]c4n3)c(OC)cc2Cl)CC1 [GSK1713088A],potency estimated from few doses,"CDK6; compound concentrations: 100 nM and 1000 nM (sheet 'Samples'), CATDS: 0.18030383020801999",2 µM
Cc1ccc(-n2nc(C(C)(C)C)cc2NC(=O)Nc2ccc(OCCN3CCOCC3)cc2)cc1 [BIRB0876BS],potency estimated from few doses,GRK6,2.17 µM
same,potency estimated from few doses,ILK; [1],1.87 µM
NC(=O)c1cccnc1COc1cc(-c2ccc(N3CCOCC3)nc2)cc2ncccc12 [BI01125081],potency estimated from few doses,GRK6,1.7 µM
Fc1cccc(COc2ccc(Nc3ncncc3C#Cc3ccccc3)cc2Cl)c1 [GW651576X],potency estimated from few doses,"CDC42; compound concentrations: 100 nM and 1000 nM (sheet 'Samples'), CATDS: 5.6163427913581303E-2",1.41 µM
same,potency estimated from few doses,"ILK; compound concentrations: 100 nM and 1000 nM (sheet 'Samples'), CATDS: 6.7664406837509503E-2",1.01 µM
COc1cc(F)c(F)c(F)c1C(=O)c1cnc(NC2CCN(S(C)(=O)=O)CC2)nc1N [RO4600703-000],potency estimated from few doses,ICK; [1],0.246 µM
Nc1c(C(=O)c2ccccc2)cnn1-c1ccc(F)cc1 [RO1151246-000],potency estimated from few doses,CDK6; [1],2.12 µM
same,potency estimated from few doses,STRADA; [1],1.83 µM
COc1cc2ncn(-c3cc(O[C@H](C)c4ccccc4Cl)c(C(N)=O)s3)c2cc1OC [GSK237701A],potency estimated from few doses,MAP3K1,0.398 µM
COc1ccc(C2=C(c3cn(C)c4ccccc34)C(=O)NC2=O)cc1OC [RO3206363-000],potency estimated from few doses,PRKX;PRKY,1.62 µM
same,potency estimated from few doses,"STRADA; compound concentrations: 100 nM and 1000 nM (sheet 'Samples'), CATDS: 3.11031335260477E-2",2.05 µM
Cn1cc(C2=C(c3ccccc3[N+](=O)[O-])C(=O)NC2=O)c2ccccc21 [RO0317753-000],potency estimated from few doses,"ICK; compound concentrations: 100 nM and 1000 nM (sheet 'Samples'), CATDS: 0.27950775870472",0.0323 µM
Fc1ccc(-c2ncn(C3CCNCC3)c2-c2ccnc(Oc3ccc4c(c3)OCO4)n2)cc1 [SB-250715],potency estimated from few doses,VDAC3; [1],0.834 µM
